Compound activity: PubChem BioAssay, The Scripps Research Institute Molecular Screening Center
GPR151 activ: activators of human GPR151; Q8TDV0; PathHunter beta-arrestin GPR151 cells, luminescence; activation, % at 11.2 µM; hit rate 1% among 650,000; in the data active = activation above about 4.9%;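 also: 0% = median of compound wells and 100% = cells with positive control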
TEAD-YAP block: TEAD-YAP interaction inhibition; inhibition, % at 9.12 µM; hit rate 1.4% among 640,000; HEK-TIYL cells, TEAD-Gal4/YAP UAS-luciferase luminescence; in the data active = inhibition above about 32%;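 also: 0% = median of test compound wells and 100% = reference inhibitor wells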
MITF inh: inhibitors of human MITF. AlphaScreen MITF homodimerization, bead proximity signal. inhibition, % at 2.6 µM. hit rate 0.91% among 650,000. AID 1259374; in the data active = inhibition above about 50%;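 also: 0% = vehicle wells with protein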
FBW7 act: activators of human E3 ligase FBW7 | Q969H0 | AlphaScreen FBW7–phospho-cyclin E peptide binding, activator screen | normalized activity (activation), % at 26.1 µM | hit rate 0.13% among 650,000 | AID 1259310; in the data active = normalized activity above about 1.9%;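 also: purified mutant Fbw7 with reduced substrate affinity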
GPR151 confirm: human GPR151 activation, confirmation screen; 6,700 tested, under 10 active; activation, % at 11.2 µM; AID 1508609; GPR151 PathHunter beta-arrestin cells, luminescence, 90 min; % of EA-reagent control over plate median; shares compounds with GPR151 activ;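 active = mean percent activation across replicates above the confirmation screen cutoff of 4.91%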
GPR119 ag: GPR119 activation, counter-screen for GPR151 activators. shares compounds with GPR151 activ. GPR119 PathHunter beta-arrestin cells, luminescence, 90 min; 0 = compound-well median, 100 = enzyme-acceptor control. activation, % at 11.2 µM. hit rate 0.3% among 6,700;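 active = mean percent activation in the counterscreen above 29.09%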;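 also: counterscreen on off-target GPR119 to flag nonselective hits from the GPR151 activator screen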
Numbers without * were called inactive; nt = not tested or not shown; ! = not active in a repeat. In the library only some 3.5% were active in any assay of this set; here they are far more common.

SMILES | GPR151 activ | TEAD-YAP block | MITF inh | FBW7 act | GPR151 confirm | GPR119 ag
N#Cc1ccc(NC(=O)CN2c3cccc4cccc(c34)S2(=O)=O)cc1Cl | 5.2* | 17.0 | 19.0 | 1.3 | 0.7 | -2.9
CCOc1ccc(CN2CCN(CCO)CC2)cc1 | 1.9 | -2.6 | 41.6 | -0.2 | nt | nt
OCC1OC(Oc2ccc(Br)cc2)C(O)C(O)C1O (stereo unspecified) | -0.2 | -4.8 | -1.4 | -0.1 | nt | nt
CC(Cc1cccc(C(F)(F)F)c1)NCCCc1ccccc1 (stereo unspecified) | 9.1* | nt | -9.1 | 0.0 | 0.3 | -4.9
Fc1cccc(CN2CCN(c3ccc(Cl)cc3)CC2)c1 | 0.8 | 7.0 | 2.6 | 0.0 | nt | nt
CN1CCN(c2ccc(/C=C(\C#N)C(N)=O)cc2[N+](=O)[O-])CC1 | 17.1* | 0.2 | 16.4 | 0.2 | 1.3 | 4.7
CC(=O)Oc1cc(C)cc2oc(=O)c3c(c12)CCCC3 | 0.8 | 5.6 | 20.2 | 0.6 | nt | nt
N#CC1=C(N)Oc2c(c(=O)oc3ccccc23)C1c1ccc(Cl)c([N+](=O)[O-])c1 (stereo unspecified) | -1.3 | -2.9 | -1.2 | 0.1 | nt | nt
Nc1ncnc2c1ccn2[C@@H]1O[C@H](CO)[C@@H](O)[C@H]1O | 7.1* | 100.3* | 10.3 | 0.0 | 5.9* | 3.6
N#Cc1cc(F)c(N2CCNCC2)cc1Cl | -0.2 | 3.0 | 1.3 | 0.0 | nt | nt
O=C(COc1ccc(Br)cc1)N1CCN(CC2CC=CCC2)CC1 (stereo unspecified) | 9.7* | -1.3 | 16.4 | 0.7 | -0.3 | -6.5
O=C1C=C2C=C[C@H]3C[C@]2(O1)[C@@H]1CCCCN13 | 9.6*! | -2.8 | 23.0 | 0.0 | -0.8 | -12.3
CCC(COC(=O)NC)NC(=O)Oc1ccccc1 (stereo unspecified) | 5.8* | -0.6 | -0.9 | 0.1 | 0.2 | 0.9
CCn1c(/C=C/C=C2\N(C)c3ccccc3C2(C)C)[n+](Cc2ccccc2)c2ccccc21 | 8.7* | 92.1* | -5.2 | 0.0 | 2.8 | 27.2
Cc1[nH]c2c(Cl)c(Cl)ccc2c1CCN | 0.9 | 24.5 | 3.0 | -0.1 | nt | nt
COc1ccc(CCN(C)Cc2cc(OC)c(OC)cc2[N+](=O)[O-])cc1OC | 8.4* | 13.3 | -13.8 | 0.0 | -0.3 | 1.3
COc1cc([C@@H]2c3cc4c(cc3[C@@H](O)[C@H]3COC(=O)[C@H]23)OCO4)cc(OC)c1O | 3.5 | -9.1 | 10.7 | 0.6 | nt | nt
O=C(O)CCn1cc(C=C2C(=O)NC(=S)NC2=O)c(-c2cccc(Cl)c2)n1 | 0.3 | 10.2 | 0.7 | -0.2 | nt | nt
OC1(c2ccccc2)C[N+]2=C(CCCCC2)N1Cc1ccccc1 (stereo unspecified) | -1.9 | -7.2 | 16.0 | 0.7 | nt | nt
C=CCOc1ccccc1/C=C/[N+](=O)[O-] | 7.3* | -1.0 | -5.0 | 0.1 | 0.1 | 6.0
